From the supplement of paper PMC10338343
± gives the standard deviation.

The sequences below were run on EfPiwi piRISC loaded with piRNA #1 (26 nt) (assay: pre-steady-state target cleavage rate (min^-1); auxiliary factor: 500 nM Ephydatia muelleri Gtsf1; guide: piRNA #1 5'p-UGAGGUAGUAGGUUGUAUAGUAUCCA; MIWI and MILI are mouse PIWI proteins and EfPiwi is from a freshwater sponge; tags in brackets are library labels; higher = faster piRNA-guided slicing of the target).
Description: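 Cleave-'n-Seq: a library of target RNAs (target site in constant flanks) at […] was incubated with 1 nM active freshwater sponge Ephydatia fluviatilis Piwi piRISC (synthetic 5'-monophosphorylated piRNA guide) with or without 500 nM EmGtsf1 at 33 °C for 1 min to 16 h. Uncleaved targets were sequenced and the pooled three trials fitted to a burst-and-steady-state model to give the pre-steady-state cleavage rate (min^-1). Sequence is the target site only. Fits with R² ≤ 0 are excluded.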

Sequence | pre-steady-state target cleavage rate
GGAGACCUUACUAUACAACCUACAACCUCA | 0.00341 ± 0.0024
GGAGACCUUACUAUACAACCUACUACCGCA | 0.00343 ± 0.0026
GGAGACGAUACUAUACUACGUACUACCUCA | 0.00413 ± 0.0027
GGAGACGAUACUAUACAUCCUACUACGUCA | 0.00318 ± 0.0012
GGAGACCAUUCUAUACAACCUACAACCUCA | 0.00312 ± 0.0031
GGAGUGGAUACUAUACAACCUAGUAGCUCA | 0.00485 ± 0.0018
GGAGUGGAUACUAUACAACCUUCUACCUGA | 0.00359 ± 0.0018
GGAGUGGAUACUAUAGAACCUACUAGCUCA | 0.00232 ± 0.0015
GGAGACGAUACUACACAACCUACUACCUCA | 0.00692 ± 0.0032
GGAGACGAUACUAUACAACCUUGUACCUCA | 0.00308 ± 0.002
GGAGACGAUACUAUACAAGCCUACUACCUCA | 0.00444 ± 0.0036
GGAGACCUUACUACUACAACCUACUACCUCA | 0.00852 ± 0.0036
GGAGACCAUACUAUACUAACCUACUACCUCA | 0.0042 ± 0.0031
GGAGACGAUAGAAUACAACCUACUACCUCA | 0.00812 ± 0.0043
GGAGUGGAUACUAUACGAACCUACUACCUCA | 0.00789 ± 0.0039
GGAGACCUAUGAACACAACCUACUACCUCA | 0.00896 ± 0.0044
GGAGAGGAUUGAAUACAACCUACUACCUCA | 0.00721 ± 0.0044
GGAGACCUAACUAUACAACCUAGUACCACA | 0.00588 ± 0.0049
GGAGACCUAACUAUACAACCUACUAGCUCA | 0.00459 ± 0.0036
GGAGAGGAUACUAUACAACCUACUACCUACA | 0.00995 ± 0.0044

Sequence | pre-steady-state target cleavage rate
GGAGACGAUACUAAACAACCUAGUACCUCA | 0.00281 ± 0.0023
GGAGACGAUACUAUACCACCUACUACCUCA | 0.0106 ± 0.0037
GGAGUGGAUACUAUAGAUCCUACUACCUCA | 0.0045 ± 0.0029
GGAGUGGAUACAAUACAACCUACAACCUCA | 0.00248 ± 0.0013
GGAGACCAUACUAUACAACCUACUACCGUCA | 0.00677 ± 0.0025
GGAGUGGAUACUAUACAACCUCCUACCUCA | 0.0053 ± 0.0019
GGAGUGGAUACUAUACAACCAAGUACCUCA | 0.00281 ± 0.0018
GGAGACCAUACUAUACAACCAACUACCUGA | 0.00258 ± 0.0022
GGAGACGAUACUAAACAACCAACUACCUCA | 0.0024 ± 0.0017
GGAGACCUUACUAUACUACCUACUACCUCA | 0.00739 ± 0.0039
GGAGACCAUACUAUACACACCUACUACCUCA | 0.00511 ± 0.0031
GGAGACGAUACUAUACUUCCUACUACCUCA | 0.0109 ± 0.0064
GGAGAGGUUACUAUACAACCAACUACCUCA | 0.00401 ± 0.002
GGAGACCUUUCUAUACAUCCUACUACCUCA | 0.00708 ± 0.0041
GGAGUGGAUACUAUACAACCUACUACCAUCA | 0.00588 ± 0.0026
GGAGUGGAUACUAUACAACCUACGACCUCA | 0.00416 ± 0.0017
GGAGACCUAUGAGUACAACCUACUACCUCA | 0.00713 ± 0.004
GGAGACGUUACUAUACAACCUACUACGUCA | 0.00396 ± 0.0018
GGAGACGGUACUAUACAACCUACUACCUCA | 0.0154 ± 0.0059
GGAGAGCAUACUAUACAACCUACUAGCUCA | 0.00355 ± 0.0022
